PubChem BioAssay AID493012 (Sanford-Burnham Center for Chemical Genomics, 2011)
About 930 (0.28%) of roughly 330,000 compounds were called active.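 The calls were made as follows: active = inhibition of at least 40% at 20 µM, with no more than 30% in the related APOBEC3A deaminase screen; inactive = the rest.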 For the sample, actives were picked, then their nearest neighbours and some compounds at random.

molecular target: DNA dC->dU-editing enzyme APOBEC-3G (Homo sapiens) (UniProt Q9HC16); test: APOBEC3G DNA deaminase inhibitors, primary screen, biochemical, fluorescence, single-stranded DNA substrate, uHTS (AID 493012); conditions: recombinant A3G, ssDNA deamination FAM/TAMRA fluorescence; at 20 µM; stronger effect = higher value;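 also: plate controls were DMSO wells with A3G for no effect and wells lacking A3G enzyme for full effect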
Sequence (Q9HC16 whole entry, looked up): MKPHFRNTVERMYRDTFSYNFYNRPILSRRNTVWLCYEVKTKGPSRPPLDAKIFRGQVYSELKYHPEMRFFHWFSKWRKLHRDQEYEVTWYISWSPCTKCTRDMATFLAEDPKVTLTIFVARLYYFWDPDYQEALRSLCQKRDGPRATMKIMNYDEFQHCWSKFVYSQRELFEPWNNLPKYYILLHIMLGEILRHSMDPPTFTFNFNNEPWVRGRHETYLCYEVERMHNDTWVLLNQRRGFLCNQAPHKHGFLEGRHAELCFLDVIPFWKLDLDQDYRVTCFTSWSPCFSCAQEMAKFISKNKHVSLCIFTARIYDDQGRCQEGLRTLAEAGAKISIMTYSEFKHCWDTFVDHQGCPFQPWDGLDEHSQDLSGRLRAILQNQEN

| SMILES | inhibition |
| --- | --- |
| Cc1cccc(-n2c(N)c(C(=O)N3CCN(C)CC3)sc2=S)c1 | 62.1% (active) |
| O=c1[nH]c(CN2CCN(S(=O)(=O)c3ccc4c(c3)OCCO4)CC2)nc2sc3c(c12)CCCC3 | -9.39% (inactive) |
| COc1cccc(CN2CCN(Cc3ccc4cccc(F)c4n3)CC2CCO)c1 (configuration not stated) | -9.71% (inactive) |
| CC1CCc2sc3nc(N4CCN(CCO)CC4)n4ncnc4c3c2C1 (configuration not stated) | -8.25% (inactive) |
| O=C(NCC(=O)N1CCCC(C(F)(F)F)C1)c1ccccc1F (configuration not stated) | -2.23% (inactive) |
| COc1ccc(C)cc1NC(=O)CCS(=O)(=O)c1cccc2nonc12 | -1.32% (inactive) |
| CC(=O)N1C(=O)/C(=C2\SC(=S)N(NC(=O)c3ccc(O)cc3)C2=O)c2ccccc21 | 1.88% (inactive) |
| COc1ccccc1-n1c(-c2cc(-c3ccco3)[nH]n2)n[nH]c1=S | 66.2% (active) |
| Cn1c(=O)c2c(SCC(=O)NCC3CCCO3)nc(CC(C)(C)C)nc2n(C)c1=O (configuration not stated) | -3.25% (inactive) |
| CCC(C)NC(=O)C1c2ccccc2Oc2ccccc21 (configuration not stated) | -4.18% (inactive) |
| Cc1ccc(NCc2n[nH]c(=S)n2-c2ccccc2)cc1Cl | 10.6% (inactive) |
| CCOc1ccc(-c2n[nH]c(=S)n2/N=C/c2cc3c(cc2[N+](=O)[O-])OCO3)cc1 | 1.59% (inactive) |
| CCOc1ccc(Br)cc1S(=O)(=O)Nc1cccc(S(=O)(=O)N(CC)CC)c1 | -8.57% (inactive) |
| CC1(C)CC(=O)C2=C(C1)N=C1SCCC(=O)N1C2c1ccc(C(F)(F)F)cc1 (configuration not stated) | -0.591% (inactive) |
| CCCc1nc2c(c(=O)c3ccccc3n2C)c(=O)n1C1CCCCCC1 | 2.29% (inactive) |
| CC(=O)Nc1ccc(S(=O)(=O)NCCC(=O)N2CCN(c3ccccc3Cl)CC2)cc1 | -2.43% (inactive) |
| Nc1c(NCCc2ccccc2)c2ccccc2oc1=O | -2.86% (inactive) |
| S=c1[nH]nc(-c2cc(-c3ccsc3)n[nH]2)n1-c1ccccc1 | 20.5% (inactive) |
| CCn1c(CSCc2c(Cl)cccc2Cl)n[nH]c1=S | 11.9% (inactive) |
| CCCN1C2CCCC1CC(NC(=O)NC13CC4CC(CC(C4)C1)C3)C2 (configuration not stated) | -7.31% (inactive) |
| Cc1cc(-c2ccccc2)nc(N2CCC(C(=O)NC34CC5CC(CC(C5)C3)C4)CC2)n1 | -9.15% (inactive) |
| Cc1ccc(NC(=O)C2CCN(S(=O)(=O)c3ccc4c(c3)NC(=O)CO4)CC2)cc1C | -9.26% (inactive) |
| CCc1cccc(NC(=O)C2CCCN(S(=O)(=O)c3ccc4[nH]c(=O)ccc4c3)C2)c1 (configuration not stated) | -3.15% (inactive) |
| O=C1CC(N2CCN(c3ccc(F)cc3)CC2)C(=O)N1c1ccccc1 (configuration not stated) | -7.4% (inactive) |
| COc1ccc(Cc2n[nH]c(=S)n2NC(=O)Nc2ccc(C)cc2)cc1 | 26.9% (inactive) |

| SMILES | inhibition |
| --- | --- |
| CCc1nnc(NC(=O)C2CCN(C(=O)c3ccccc3C)CC2)s1 | -4.15% (inactive) |
| Cc1nc(Cl)c(C#N)c2c1CCCC2 | -4.63% (inactive) |
| CC1(C)C[C@H]2C3=CCC4[C@@]5(C)CC[C@H](O)[C@](C)(CO)C5CC[C@@]4(C)[C@]3(C)C[C@@H](O)[C@@]2(CO)[C@@H](O)[C@@H]1O (some centres not stated) | -1.86% (inactive) |
| Cc1n[nH]c(=S)n1/N=C/c1ccc(Br)o1 | 40.4% (active) |
| O=C(Cc1ccsc1)N1CCN(S(=O)(=O)c2cc(C(F)(F)F)cc(C(F)(F)F)c2)CC1 | -3.29% (inactive) |
| S=c1[nH]nc(-c2ccc(Cl)cc2)n1CC1CCCO1 (configuration not stated) | 43.8% (active) |
| COc1ccc(N2C(=O)CC(Sc3n[nH]c(-c4ccc(C)cc4)n3)C2=O)cc1 (configuration not stated) | 41.5% (active) |
| COc1cccc(NCCC(=O)c2cccc([N+](=O)[O-])c2)c1 | 1.63% (inactive) |
| CC(C)NC(=O)c1ccc(Sc2ccccc2)c([N+](=O)[O-])c1 | -2.3% (inactive) |
| O=C(CN1CCN(C2CCS(=O)(=O)C2)CC1)N1N=C(c2ccc(Cl)cc2)CC1c1ccco1 (configuration not stated) | -3.9% (inactive) |
| Cc1nnc(SCC(=O)NNC(=O)c2ccc(Cl)cc2)n1CC1CCCO1 (configuration not stated) | -0.693% (inactive) |
| Cc1cc(C)c2c(-c3ccc(F)cc3)c(C#N)c(=O)n(C)c2n1 | 53.9% (active) |
| CCCc1nc2scc(-c3ccc(C)cc3)c2c(=O)n1N | -7.79% (inactive) |
| O=c1c2ccccc2nnn1CSc1nc2sc3c(c2c(=O)n1CC1CCCO1)CCC3 (configuration not stated) | -0.082% (inactive) |
| O=C(CSc1nc2[nH]ncc2c(=O)[nH]1)Nc1ccc(F)cc1 | -9.68% (inactive) |
| CC1c2nc3ccccc3n2C(CC(=O)NCCCN2CCOCC2)C(=O)N1Cc1ccccc1 (configuration not stated) | -9.69% (inactive) |
| CSCCC(NS(=O)(=O)c1ccc(C)cc1)C(=O)NCCc1c[nH]c2ccccc12 (configuration not stated) | -1.39% (inactive) |
| CCOC(=O)NC(=O)C(=CNc1cccc(OC)c1)C(=O)NC(=O)OCC | -5.67% (inactive) |
| CC(=O)N(C1=C(Cl)C(=O)c2ccccc2C1=O)c1ccc(C(=O)O)cc1 | 89.2% (active) |
| CCC(C)(C)NC(=O)c1cc([N+](=O)[O-])ccc1N1CCCCC1 | -0.515% (inactive) |
| Cc1ccc(C(=O)c2c(NC(=O)c3ccccc3)sc(C)c2C)cc1 | 43.3% (active) |
| COc1cc(OC)c(NC(=O)C2CCCN2C(=O)OCc2ccccc2)cc1Cl (configuration not stated) | -7.18% (inactive) |
| NC(=O)Cn1nc([N+](=O)[O-])nc1Oc1ccc(Br)cc1 | -11.7% (inactive) |
| Cc1ccc(CN2CCN(/N=C/c3ccco3)CC2)c(C)c1 | -10.3% (inactive) |
| COc1ccc(/C=N/n2nnnc2N)cc1OC | -3.77% (inactive) |

| SMILES | inhibition |
| --- | --- |
| CCOc1ccc(CCNC(=O)COC(=O)c2c(OC)cccc2OC)cc1OCC | -6.63% (inactive) |
| Cc1ccc(S(=O)(=O)CC(=O)Nc2sc(C)c(C)c2C(N)=O)cc1 | 19.4% (inactive) |
| CCn1c(CN2C(=O)CSc3ccccc32)n[nH]c1=S | 43.9% (active) |
| COc1cc(/C=N/n2c(C)n[nH]c2=S)ccc1OCc1ccccc1 | 9.64% (inactive) |
| Fc1ccc(Nc2nnns2)cc1 | 48.9% (active) |
| CC(C)(C)c1nnc(NC(=O)C2c3ccccc3Oc3ccccc32)s1 | 53.3% (active) |
| COCCN1C(=O)C(=O)/C(=C(/O)c2ccc(S(=O)(=O)N3CCOCC3)cc2)C1c1ccc(OC)c(OC)c1 (configuration not stated) | -5.33% (inactive) |
| CCOc1ccc(C(=O)Nc2ccc(S(=O)(=O)Nc3cc(C)on3)cc2)cc1 | -9.24% (inactive) |
| O=C(NC(=S)Nc1ccc2oc(=O)ccc2c1)c1ccc(-c2cccc(Cl)c2Cl)o1 | -0.008% (inactive) |
| Cc1ccccc1N1CC(C(=O)Nc2ccc3c(c2)OCO3)CC1=O (configuration not stated) | -5.81% (inactive) |
| S=c1[nH]nc(-c2cc(-c3ccccc3)n[nH]2)n1/N=C/c1c2ccccc2cc2ccccc12 | 43.4% (active) |
| CCOc1ccc(NC(=O)c2ccc(NC(=O)COC(=O)c3ccc(NC(=O)CC#N)cc3)cc2)cc1 | 66.2% (active) |
| COc1ccc2c(c1)C(=O)Nc1cc(Cl)ccc1N2 | -7.65% (inactive) |
| COc1ccc(/C=N/NC(=O)C(C)N(c2ccc(OC)cc2)S(C)(=O)=O)cc1 (configuration not stated) | -4.56% (inactive) |
| COc1ccc(OC)c(NC(=O)c2sc3nc(C)cc(C)c3c2N)c1 | -11% (inactive) |
| COCc1c(N)c(C)nc(Cl)c1C#N | 66.3% (active) |
| S=c1[nH]nc(Nc2ccccc2)s1 | 42.7% (active) |
| Cc1ccc(NC(=O)c2sc3nc(N)c(C#N)cc3c2N)cc1 | 53.5% (active) |
| O=C(Cn1cnc([N+](=O)[O-])n1)NCCc1ccccc1 | 61.5% (active) |
| O=C1C=CC(=O)N1c1ccc(N2CCCCC2)cc1 | 56.8% (active) |
| O=C1CC(Sc2ncn[nH]2)C(=O)N1c1ccccc1 (configuration not stated) | 41.6% (active) |
| Cc1ccc(OCc2n[nH]c(=S)n2-c2ccccc2)cc1 | 9.43% (inactive) |
| CCOC(=O)c1ccc(Nc2cc3ccccc3c(=O)[nH]2)cc1 | -6.08% (inactive) |
| COc1ccc(OC)c(-n2c(-c3ccn[nH]3)n[nH]c2=S)c1 | 6.84% (inactive) |
| CN(C)c1ccc(C(CNC(=O)c2ccc(F)cc2)c2c[nH]c3ccccc23)cc1 (configuration not stated) | -2.56% (inactive) |

| SMILES | inhibition |
| --- | --- |
| O=C(NCC1CCCCC1)c1cc(S(=O)(=O)N2CCCCC2)ccc1N1CCOCC1 | -1.87% (inactive) |
| Cc1ncn(C23CC4CC(CC(O)(C4)C2)C3)n1 | -4.67% (inactive) |
| CCC1Sc2ccc(S(=O)(=O)CCC(=O)NCc3cccs3)cc2NC1=O (configuration not stated) | -2.6% (inactive) |
| CCC(=O)Nc1ccc(C(=O)Nc2cc(C)on2)cc1 | 2.01% (inactive) |
| CC(=O)N1CC[n+]2c(-c3ccc([N+](=O)[O-])cc3)csc21 | 54.4% (active) |
| CCOc1ccc(-c2cn(S(=O)(=O)c3cccc4nsnc34)nc2N)cc1 | 0.75% (inactive) |
| CCC(=O)N(C)C(c1ccccc1Cl)c1nnnn1-c1c(C)cccc1C (configuration not stated) | -7.17% (inactive) |
| CCN(CC)CC(=O)Nc1sc2c(c1C(=O)c1ccccc1C)CCC2 | 1.14% (inactive) |
| O=C(C1CC(=O)N(C2CCCCC2)C1)N1CCN(c2ccccc2)CC1 (configuration not stated) | -5.67% (inactive) |
| O=c1[nH]n2c(-c3ccccc3)nc(O)c2c2ccccc12 | -3.66% (inactive) |
| O=C(CSc1nccc(=O)[nH]1)Nc1ccc(N2CCOCC2)c(Cl)c1 | 1.54% (inactive) |
| COC(=O)c1cccc(N2C(=O)C3C4C=CC(CC4)C3C2=O)c1 (configuration not stated) | -6.25% (inactive) |
| COC(=O)c1cccc(N(C(=O)c2ccco2)C(C(=O)NC2CCCC2)c2ccco2)c1 (configuration not stated) | 0.606% (inactive) |
| CCCn1c(NC(=O)C23CC4CC(CC(O)(C4)C2)C3)nc2ccccc21 | -2.56% (inactive) |
| CCOC(=O)C1=C(c2ccccc2)NC(=O)NC1c1cc(OCC)c(O)c([N+](=O)[O-])c1 (configuration not stated) | -2.96% (inactive) |
| S=c1[nH]nc(-c2ccco2)n1/N=C/c1ccc(Br)s1 | 17% (inactive) |
| CC(C)(C)n1nnnc1C(c1ccc2ncccc2c1)N1CCSCC1 (configuration not stated) | 1.72% (inactive) |
| CN(C(=O)c1cccc(NC(=O)Cc2cccc([N+](=O)[O-])c2)c1)C1CCCCC1 | -1.19% (inactive) |
| CC(Oc1ccc(F)cc1)C(=O)Nc1ccccc1C(=O)NC1CC1 (configuration not stated) | -11.6% (inactive) |
| COCCN1C(=O)C(=O)/C(=C(/O)c2ccc(S(=O)(=O)N3CCOCC3)cc2)C1c1ccc(O)c(OC)c1 (configuration not stated) | -1.29% (inactive) |
| CCOC(=O)C1CCN(S(=O)(=O)c2cc(F)ccc2OC)CC1 | -1.04% (inactive) |
| N#Cc1ccccc1-n1c(N)c(C(=O)N2CCCC2)sc1=S | 25.4% (inactive) |
